Measurements from PubChem BioAssay AID1159580 (chemical genetic matrix, 2015).
Among all 5,500 compounds or so, about 2,000 (36%) were called active. About 18% were inconclusive and are not listed. Rule as the data show it: active = normalized growth mostly below about 0.91 (no sharp cut-off); inconclusive = no clear call, values can overlap the other calls; inactive = mostly above about 0.92. This is one part of the list.

Test: chemical genetic growth profiling, strain panel (AID 1159580);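 also: tested at 20 µM; growth read once vehicle control cultures reached saturation at 30 °C; 1 = growth at the plate median or of vehicle wells; lower values mean less growth of the strain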
Conditions: growth OD
[1] = S. cerevisiae deletion strains, locus YAL013W, strain DEP1, hits give low values
[2] = S. cerevisiae deletion strains, locus YBR229C, strain ROT2, hits give low values
[3] = S. cerevisiae deletion strains, locus YDL101C, strain DUN1, hits give low values
[4] = S. cerevisiae deletion strains, locus YDL134C, strain PPH21, hits give low values
[5] = S. cerevisiae deletion strains, locus YDR150W, strain NUM1, hits give low values
[6] = S. cerevisiae deletion strains, locus YEL061C, strain CIN8, hits give low values
[7] = S. cerevisiae deletion strains, locus YGR078C, strain PAC10, hits give low values
[8] = S. cerevisiae deletion strains, locus YHR030C, strain SLT2, hits give low values
[9] = S. cerevisiae deletion strains, locus YHR087W, strain rtc3, hits give low values
[10] = S. cerevisiae deletion strains, locus YJR043C, strain POL32, hits give low values
[11] = S. cerevisiae deletion strains, locus YJR075W, strain HOC1, hits give low values
[12] = S. cerevisiae deletion strains, locus YLR039C, strain RIC1, hits give low values
[13] = S. cerevisiae deletion strains, locus YLR058C, strain SHM2 (second series), hits give low values
[14] = S. cerevisiae deletion strains, locus YLR085C, strain ARP6, hits give low values
[15] = S. cerevisiae deletion strains, locus YLR262C, strain YPT6, hits give low values
[16] = S. cerevisiae deletion strains, locus YML094W, strain GIM5, hits give low values
[17] = S. cerevisiae deletion strains, locus YMR219W, strain ESC1, hits give low values
[18] = S. cerevisiae deletion strains, locus YMR263W, strain SAP30, hits give low values
[19] = S. cerevisiae deletion strains, locus YNL153C, strain GIM3, hits give low values
[20] = S. cerevisiae deletion strains, locus YNL298W, strain CLA4 (second series), hits give low values
[21] = S. cerevisiae deletion strains, locus YNL322C, strain KRE1, hits give low values
[22] = S. cerevisiae deletion strains, locus YNR030W, strain Alg12, hits give low values
[23] = S. cerevisiae deletion strains, locus YOL006C, strain TOP1, hits give low values
[24] = S. cerevisiae deletion strains, locus YPL055C, strain LGE1, hits give low values
[25] = S. cerevisiae deletion strains, locus YPL241C, strain CIN2, hits give low values
[26] = S. cerevisiae deletion strains, locus YPR135W, strain CTF4, hits give low values
[27] = S. cerevisiae deletion strains, locus YKL190W, strain CNB1, hits give low values
[28] = S. cerevisiae deletion strains, locus YJL187C, strain SWE1, hits give low values
[29] = S. cerevisiae deletion strains, locus YMR307W, strain GAS1, hits give low values
[30] = S. cerevisiae deletion strains, locus YCL061C, strain MRC1, hits give low values
[31] = S. cerevisiae strains, strain wild type, hits give low values

Measured: normalized growth

Cc1ccc(Sc2ncccc2C(=O)NCC(=O)O)cc1
inactive: [1] 1.03 | [2] 1.02 | [3] 1.04 | [4] 0.999 | [5] 1.03 | [6] 1.01 | [7] 1.04 | [8] 1.06 | [9] 0.994 | [10] 0.962 | [11] 1.02 | [12] 1 | [13] 1.02 | [14] 1.02 | [15] 1.01 | [16] 0.992 | [17] 1.01 | [18] 1.02 | [19] 1.03 | [20] 1.02 | [21] 1.01 | [22] 1.02 | [23] 1.04 | [24] 1.01 | [25] 0.996 | [26] 1.08

NNC(=O)c1cccnc1Oc1ccccc1
inactive: [1] 1.01 | [2] 0.998 | [3] 1.03 | [5] 1.04 | [6] 1.02 | [7] 1.02 | [8] 1.11 | [9] 1.02 | [10] 1.01 | [11] 1.03 | [27] 1.02 | [12] 1.12 | [13] 1 | [14] 1.12 | [15] 1.01 | [16] 1.03 | [17] 1.02 | [18] 1.02 | [19] 1.01 | [20] 1.08 | [21] 1.01 | [22] 1.03 | [24] 1.02 | [25] 1.04 | [26] 1.14

Cc1ccc(Sc2ncccc2NS(=O)(=O)c2ccc(Cl)cc2)cc1
active: [8] 0.839 | S. cerevisiae deletion strains, locus YLR113W, strain HOG1, hits give low values 0.809 | S. cerevisiae deletion strains, locus YPL256C, strain CLN2, hits give low values 0.827
inactive: S. cerevisiae deletion strains, locus YAR019C, strain CDC15, hits give low values 0.933 | S. cerevisiae deletion strains, locus YBL105C, strain PKC1, hits give low values 0.924 | S. cerevisiae deletion strains, locus YBR135W, strain CKS1, hits give low values 0.935 | S. cerevisiae deletion strains, locus YBR136W, strain MEC1, hits give low values 0.922 | S. cerevisiae deletion strains, locus YBR160W, strain CDC28, hits give low values 0.934 | S. cerevisiae deletion strains, locus YDL017W, strain CDC7, hits give low values 0.937 | S. cerevisiae deletion strains, locus YDL028C, strain MPS1, hits give low values 0.932 | [3] 0.947 | S. cerevisiae deletion strains, locus YDL108W, strain KIN28, hits give low values 0.919 | S. cerevisiae deletion strains, locus YDL132W, strain cdc53, hits give low values 0.932 | S. cerevisiae deletion strains, locus YDL214C, strain PRR2, hits give low values 0.852 | S. cerevisiae deletion strains, locus YDR052C, strain DBF4, hits give low values 0.952 | S. cerevisiae deletion strains, locus YDR054C, strain cdc34, hits give low values 0.922 | S. cerevisiae deletion strains, locus YDR226W, strain ADK1, hits give low values 0.938 | S. cerevisiae deletion strains, locus YDR477W, strain SNF1, hits give low values 0.881 | S. cerevisiae deletion strains, locus YER123W, strain YCK3, hits give low values 0.823 | S. cerevisiae deletion strains, locus YER133W, strain GLC7, hits give low values 0.855 | S. cerevisiae deletion strains, locus YFL009W, strain cdc4, hits give low values 0.935 | S. cerevisiae deletion strains, locus YFL029C, strain CAK1, hits give low values 0.931 | S. cerevisiae deletion strains, locus YFR003C, strain YPI1, hits give low values 0.929 | S. cerevisiae deletion strains, locus YFR019W, strain FAB1, hits give low values 0.923 | S. cerevisiae deletion strains, locus YFR028C, strain CDC14, hits give low values 0.926 | S. cerevisiae deletion strains, locus YGR040W, strain KSS1, hits give low values 0.858 | S. cerevisiae deletion strains, locus YGR052W, strain FMP48, hits give low values 0.907 | S. cerevisiae deletion strains, locus YGR092W, strain DBF2, hits give low values 0.826 | S. cerevisiae deletion strains, locus YHR079C, strain IRE1, hits give low values 0.87 | S. cerevisiae deletion strains, locus YHR082C, strain KSP1, hits give low values 0.845 | S. cerevisiae deletion strains, locus YHR205W, strain SCH9, hits give low values 0.852 | S. cerevisiae deletion strains, locus YIL147C, strain SLN1, hits give low values 0.917 | S. cerevisiae deletion strains, locus YJL095W, strain BCK1, hits give low values 0.909 | S. cerevisiae deletion strains, locus YJL128C, strain PBS2, hits give low values 0.88 | S. cerevisiae deletion strains, locus YJL157C, strain FAR1, hits give low values 0.856 | S. cerevisiae deletion strains, locus YJR016C, strain ILV3, hits give low values 0.919 | S. cerevisiae deletion strains, locus YJR066W, strain TOR1 (second series), hits give low values 0.851 | S. cerevisiae deletion strains, locus YJR066W, strain TOR1, hits give low values 0.882 | S. cerevisiae deletion strains, locus YKL048C, strain ELM1, hits give low values 0.888 | S. cerevisiae deletion strains, locus YKL067W, strain YNK1, hits give low values 0.894 | S. cerevisiae deletion strains, locus YKL101W, strain HSL1, hits give low values 0.884 | S. cerevisiae deletion strains, locus YKL193C, strain SDS22, hits give low values 0.932 | S. cerevisiae deletion strains, locus YKL203C, strain TOR2, hits give low values 0.928 | S. cerevisiae deletion strains, locus YLR133W, strain CKI1, hits give low values 0.894 | S. cerevisiae deletion strains, locus YLR403W, strain SFP1, hits give low values 0.861 | S. cerevisiae deletion strains, locus YML070W, strain DAK1, hits give low values 0.849 | S. cerevisiae deletion strains, locus YMR001C, strain CDC5, hits give low values 0.928 | S. cerevisiae deletion strains, locus YMR205C, strain PFK2 (second series), hits give low values 0.888 | S. cerevisiae deletion strains, locus YMR277W, strain FCP1, hits give low values 0.934 | S. cerevisiae deletion strains, locus YNL006W, strain LST8, hits give low values 0.947 | S. cerevisiae deletion strains, locus YNL020C, strain ARK1, hits give low values 0.879 | S. cerevisiae deletion strains, locus YNL161W, strain CBK1, hits give low values 0.929 | S. cerevisiae deletion strains, locus YNL183C, strain NPR1, hits give low values 0.897 | S. cerevisiae deletion strains, locus YNL207W, strain RIO2, hits give low values 0.924 | S. cerevisiae deletion strains, locus YNL222W, strain SSU72, hits give low values 0.933 | S. cerevisiae deletion strains, locus YNL307C, strain MCK1 (second series), hits give low values 0.885 | S. cerevisiae deletion strains, locus YOL078W, strain AVO1, hits give low values 0.94 | S. cerevisiae deletion strains, locus YOL136C, strain PFK27, hits give low values 0.854 | S. cerevisiae deletion strains, locus YOR061W, strain CKA2, hits give low values 0.85 | S. cerevisiae deletion strains, locus YOR119C, strain RIO1, hits give low values 0.912 | S. cerevisiae deletion strains, locus YOR231W, strain MKK1, hits give low values 0.891 | S. cerevisiae deletion strains, locus YOR329C, strain SCD5, hits give low values 0.929 | S. cerevisiae deletion strains, locus YPL031C, strain PHO85, hits give low values 0.866 | S. cerevisiae deletion strains, locus YPL153C, strain RAD53, hits give low values 0.863 | S. cerevisiae deletion strains, locus YPL204W, strain HRR25, hits give low values 0.884 | S. cerevisiae deletion strains, locus YPL209C, strain IPL1, hits give low values 0.934 | S. cerevisiae deletion strains, locus YPR025C, strain CCL1, hits give low values 0.933 | S. cerevisiae deletion strains, locus YPR106W, strain ISR1, hits give low values 0.925 | S. cerevisiae deletion strains, locus YPR111W, strain DBF20, hits give low values 0.924 | S. cerevisiae deletion strains, strain NNK1, hits give low values 0.92 | S. cerevisiae deletion strains, strain TSCII, hits give low values 0.928

CC(C)(C)c1ccc(Oc2ncccc2NC(=O)c2ccccc2C(F)(F)F)cc1
inactive: [1] 0.986 | [2] 1.01 | [3] 1.02 | [4] 0.996 | [5] 1.06 | [6] 1 | [7] 0.992 | [8] 0.934 | [9] 1 | [28] 0.998 | [10] 0.948 | [11] 0.988 | [27] 1 | [12] 0.982 | [13] 0.986 | [14] 0.972 | [15] 0.967 | [16] 1.03 | [17] 0.999 | [18] 1.01 | [29] 0.876 | [19] 1 | [20] 0.987 | [21] 1 | [22] 0.993 | [24] 0.996 | [25] 0.987 | [26] 0.984

Cc1ccc(SC(=O)c2cccnc2Oc2ccccc2)cc1
inactive: [1] 0.972 | [2] 0.988 | [30] 0.989 | [3] 1.03 | [4] 0.983 | [5] 1.02 | [6] 0.965 | [7] 0.992 | [8] 0.815 | [9] 0.953 | [28] 0.98 | [10] 0.992 | [11] 0.985 | [13] 0.992 | [14] 0.818 | [16] 0.949 | [17] 0.993 | [18] 0.984 | [19] 0.982 | [20] 0.925 | [21] 0.983 | [22] 0.91 | [24] 0.939 | [25] 0.94 | [26] 0.723 | [31] 0.952
active: [12] 0.723 | [15] 0.679

CCSc1ncccc1C(=O)N[C@@H](CCSC)C(=O)OC
inactive: [1] 0.994 | [2] 0.996 | [3] 0.98 | [5] 0.906 | [6] 1.02 | [7] 0.993 | S. cerevisiae deletion strains, locus YGR229C, strain SMI1, hits give low values 1 | [8] 0.979 | [9] 1 | [10] 0.98 | [11] 1.01 | [27] 1.01 | [12] 1 | [13] 1.01 | [14] 1.04 | [15] 1.02 | [16] 1.03 | [17] 1.01 | [18] 1.01 | [29] 1.02 | [19] 0.999 | [20] 1.01 | [21] 1.01 | [22] 0.997 | [23] 1 | [24] 1.09 | [25] 1.01 | [26] 0.91 | [31] 1

COC(=O)c1cccnc1Sc1ccc(C)cc1
inactive: [1] 0.947 | [2] 0.97 | [30] 0.968 | [3] 0.991 | [4] 0.958 | [5] 0.904 | [6] 0.956 | [7] 0.954 | [9] 0.974 | [28] 0.967 | [10] 0.95 | [11] 0.989 | [12] 0.913 | [13] 0.966 | [15] 0.961 | [16] 0.97 | [17] 0.958 | [18] 0.962 | [29] 0.686 | S. cerevisiae deletion strains, locus YNL128W, strain TEP1, hits give low values 0.98 | [19] 0.991 | [20] 0.917 | [21] 0.965 | [22] 0.928 | [24] 0.812 | [31] 0.965
active: [8] 0.432 | [14] 0.666 | [23] 0.684 | [25] 0.769 | [26] 0.61
